In all, about 48,000 compounds went through this assay and about 13,000 (27%) showed an effect of 50% or more. The list shows a part of the results.
These compounds were tested on Wolbachia pipientis (assay: Anti-Wolbachia Cell-Based Screen). Conditions: 5 µM.
Assay type: functional
Design: scale not given: in the data most compounds retested in dose-response had high values

| Compound | Percent Effect [%] |
| --- | --- |
| CNS(=O)(=O)c1ccc(CNC(=O)c2cc(-c3ccccn3)no2)cc1 | -10.88 |
| CCOCc1nc2c(c(NC(CC)c3cccnc3)n1)CCNCC2 (stereo not given) | 11.04 |
| O=c1[nH]c(-c2ccccc2F)nc2c1CCNC2 | -26.1 |
| CCc1cc(C(C)Nc2nc(-c3cccnc3)nc3c2CNC3)on1 (stereo not given) | -7.07 |
| Clc1cnccc1N1CCCC2(CCCOC2)C1 (stereo not given) | -10.01 |
| CN(C)Cc1cc(-c2nccn2CCc2cccnc2)ccc1O | -8.952 |
| CC(NC(=O)CCCOc1ccccc1Cl)c1ccncc1 (stereo not given) | -5.122 |
| O=C1CCC[C@]2(CN(S(=O)(=O)N3CCCCC3)C[C@H]2c2cccnc2)N1 | 175 |
| CCC(NCc1ccccn1)c1ccccc1OCC(=O)NC (stereo not given) | 13.68 |
| CC(C(=O)O)N1CCc2onc(-c3ccc4c(c3)OCO4)c2C1 (stereo not given) | -4.68 |
| CCCn1ncc(C(=O)N2CCN(C3CCSCC3)CC2)c1C | 7.373 |
| COc1ccccc1CNc1ncc(-c2cc(C)no2)c(C(C)C)n1 | 92 |
| Cn1nc(C2CCNC2)c2c(C(=O)NC3CC3)cc(C3CC3)nc21 (stereo not given) | 110 |
| CN(C)c1nc2c(c(=O)[nH]1)Cc1ccccc1OC2 | -4.691 |
| CN1CCN(C)C2(CCN(Cc3ccc(C4CCCO4)s3)CC2)C1 (stereo not given) | -8.087 |
| CC(C)CN1CCCC(c2nc(O)c3cc(F)ccc3n2)C1 (stereo not given) | 102.2 |
| CC(C)c1csc(C2CCCN(C(=O)Cn3ccccc3=O)C2)n1 (stereo not given) | -10.1 |
| COCC(=O)NC[C@]12COC[C@H]1CN(c1ncc(F)cn1)C2.O=C(O)C(F)(F)F | -9.196 |
| COCCN1CC(O)CN(C(=O)c2cccc(C(F)(F)F)c2)CC1=O (stereo not given) | 96.14 |
| Cn1cccc1C(O)CNC(=O)COc1ccc(Cl)cc1Cl (stereo not given) | 19.06 |
| CC(C)Oc1ccccc1NC(=O)N1CCC(n2cncn2)CC1 | 90.39 |
| Cc1cc(C(=O)N2CCc3ncnc(-c4cnn(C)c4)c3CC2)no1 | 110.1 |
| CC(C)CCC(=O)Nc1ncn(CC(=O)N2CCCCCC2)n1 | -19.43 |
| Cc1cnc2c(C(=O)N(C)Cc3cc(C4CC4)[nH]n3)cnn2c1 | 88.43 |

| Compound | Percent Effect [%] |
| --- | --- |
| CCC1CN(C(=O)c2ccccc2C#N)CCN1C(C)C (stereo not given) | -3.955 |
| CC(C)c1cc(N2CCC(NS(C)(=O)=O)CC2)n2nccc2n1 | -0.6269 |
| CC(C(=O)N(C)Cc1ccc(Br)o1)n1cccn1 (stereo not given) | 0.6222 |
| CCn1c(CN(C)C)nnc1C1CCN(Cc2ccncc2)CC1 | -6.888 |
| Cc1nn(C)c(C)c1CCC(=O)NCC1(C(N)=O)CCOCC1 | 112 |
| Cc1noc(C2CCN(C(=O)CCc3nccs3)CC2)n1 | 4.096 |
| c1ccc(C2CCCN2Cc2nc(-c3cnccn3)no2)nc1 (stereo not given) | -14.84 |
| CC(C)=CCN1CCN(CCCc2ccccc2)[C@H]2CS(=O)(=O)C[C@H]21 | -6.821 |
| CCN(Cc1noc(CC(C)C)n1)C[C@]1(O)CCCN2CCCC[C@@H]21 | 2.054 |
| Cn1ccnc1C(=O)N[C@@H]1CN(Cc2ccoc2)[C@@H]2CCCO[C@@H]21.O=C(O)C(F)(F)F | 105.8 |
| c1cc(NCc2cscn2)cc(OCCN2CCCCC2)c1 | 8.828 |
| O=C1NC[C@@]2(C(=O)O)CN(Cc3cccc(CN4CCOCC4)c3)C[C@@H]12 | -10.55 |
| Cc1ccc(C(=O)NCC(c2cnn(C)c2)N(C)C)c(O)c1 (stereo not given) | 194.8 |
| O=C(O)C(F)(F)F.O=C(c1cccs1)N1CCOCC2(C1)CN(c1cccnc1)C(=O)CO2 (stereo not given) | 114.5 |
| Cc1nn(CC(=O)Nc2cccc(F)c2)c(N)c1C#N | -11.77 |
| CCc1nnc(N[C@H](C)c2cccc(OC)c2)o1 | -47.91 |
| O=C(NCN1CCc2ccccc2C1)c1cnccn1 | -0.1611 |
| CCCNC(=O)C1CCCN(Cc2ccc(-n3cncn3)c(C)c2)C1 (stereo not given) | 5.039 |
| CCn1ncnc1CN1CCC(CNC(=O)c2cccc(C)n2)C1 (stereo not given) | 95.93 |
| c1ccc2c(Cc3nnc([C@H]4CCNC4)o3)c[nH]c2c1 | -7.413 |
| Cc1cccc(Oc2ccccc2CNC(=O)C2CCNC(=O)C2)c1 (stereo not given) | 104.5 |
| CSc1ccc(C(=O)N(c2ccc(F)cn2)C2CCOCC2)o1 | 4.022 |
| Cc1cc(N2CCC(n3cc(CN4CCSCC4)nn3)CC2)ccn1 | -12.68 |
| CN1CCC2(CCCN(c3nccc(C(F)(F)F)n3)C2)CC1.O=C(O)C(F)(F)F | -32.78 |

| Compound | Percent Effect [%] |
| --- | --- |
| COc1cccc(OCC(=O)NS(=O)(=O)c2ccc(C)s2)c1 | 7.75 |
| CC(C)C(=O)NCCCn1ncc2c(Cl)cccc21 | -4.05 |
| CC1N(CC2CC2)C(=O)COC12CCN(C(=O)c1cccs1)CC2 (stereo not given) | 8.45 |
| O=C(Cn1c(=O)n(Cc2ccco2)c2ncccc21)NC1CCCC1 | 120 |
| Cn1ccc(C(=O)Nc2cccc(-c3ccc4c(c3)CCO4)n2)cc1=O | -14.88 |
| CC(C)c1n[nH]c(C(=O)Nc2cc[nH]n2)c1Br | -7.047 |
| COCCN1Cc2ccnn2CC(COCc2cccnc2)C1 (stereo not given) | -11.51 |
| CC(=O)N1CC2(CCN(C(=O)N(C)C)CC2)c2cc(C)ccc21 | 1.573 |
| Fc1ccc2nc([C@H]3CCNC3)[nH]c2c1 | -0.4881 |
| CC(=O)N1CCc2ncn(C)c2C1C(=O)N1CCCC1.O=C(O)C(F)(F)F (stereo not given) | -4.032 |
| Cc1cnn(C(C)C(=O)NCC2CCN(c3cnn(C)c(=O)c3)CC2)c1 (stereo not given) | -4.842 |
| CCC(C)NC(=O)N1CCCn2cnc(CO)c2C1 (stereo not given) | -12.35 |
| Cc1cc(CS(=O)(=O)CC(=O)N2c3ccccc3CC2C)no1 (stereo not given) | 4.378 |
| Cc1ccccc1C(O)CNS(=O)(=O)Cc1cccc(C#N)c1 (stereo not given) | 1.082 |
| Cc1csc([C@@H]2C[C@@H]3CCN(C(=O)c4cccn4C)C[C@H]3O2)n1 | -10.26 |
| Cc1nc(C2CCCNC2)cc(N2CCc3nc(N)sc3C2)n1 (stereo not given) | -10.94 |
| CCOc1cc(C(=O)N2CC=C(c3ccc(O)cc3)CC2)ccn1 | -12.82 |
| CC(CNC(=O)N1CCC(CO)CC1)Cc1cccs1 (stereo not given) | -8.447 |
| COc1ccc(CSCC(O)CO)c(Cl)c1 (stereo not given) | -5.402 |
| CN(C)C(=O)N1CCC[C@]2(C(=O)N(C)C)CN(c3ccccn3)C[C@@H]2C1.O=C(O)C(F)(F)F | 123.8 |
| Cc1cncc(C2CCCN(C(=O)c3c[nH]c(=O)[nH]c3=O)C2)n1 (stereo not given) | -6.344 |
| CS(=O)(=O)c1ccc(CNC[C@H]2COCc3nc4cccnc4n32)cc1 | -5.618 |
